Our source for the Potency and outcome values is PubChem BioAssay (Tox21).

Test [1] is described as follows: qHTS assay to identify small molecule antagonists of the estrogen receptor alpha (ER-alpha) signaling pathway using the BG1 cell line in the presence of 0.1 nM 17-beta-estradiol - cell viability counter screen (AID 1259241). Further: nearly all actives have a fitted effect of over 40% in size. Further: potency means the concentration at half of the fitted maximal effect. A digest of the protocol: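 VM7Luc4E2 cells (endogenous ER-alpha, 4×ERE-luciferase), hormone-starved 5 days in charcoal-stripped FBS, were treated with compounds plus 0.1 nM 17beta-estradiol for 22 hr at 37C; viability read in same wells as CellTiter-Fluor live-cell protease fluorescence.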
(Quantitative high-throughput screening tests each substance at several concentrations.)

Test [2] has as its target Estrogen receptor (Homo sapiens) (UniProt P03372). As to the kind of experiment: qHTS assay to identify small molecule antagonists of the estrogen receptor alpha (ER-alpha) signaling pathway using the BG1 cell line in the presence of 0.1 nM 17-beta-estradiol (AID 1259244). Further: nearly all actives have a fitted effect of over 50% in size. Further: potency means the concentration at half of the fitted maximal effect. A digest of the protocol: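 Cells: VM7Luc4E2, endogenous ER-alpha, 4x ERE-luc stable. Pre-culture 5 d, phenol red-free, charcoal-stripped FBS. Plated 24 h, compound + E2 0.1 nM final, 22 h 37C/5% CO2. Readout ONE-Glo luminescence.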

Test [3] can be described thus: qHTS assay to identify small molecule HDAC inhibitors (AID 1259364). Further: top concentration of the series differs between compounds; nearly all actives have a fitted effect of over 45% in size. A digest of the protocol: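 Luminescence from a cell-permeant luminogenic class I/II HDAC substrate reports endogenous deacetylase activity in intact HCT-116 cells treated with compounds for 2 h.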
Test [4] is described as follows: qHTS assay to identify small molecule HDAC inhibitors - cell viability counter screen (AID 1259365). Further: nearly all actives have a fitted effect of over 50% in size. Further: potency means the concentration at half of the fitted maximal effect. A digest of the protocol: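 Wild-type HCT-116 cells were seeded at 1,500 per well, incubated overnight at 37 C, then exposed to compounds in DMSO for 2hr. Viability was read by CellTiter-Glo luminescence after 30min at room temperature.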
The nature of test [5]: qHTS assay to identify small molecule agonists of the sonic hedgehog signaling (Shh) pathway - cell viability counter screen (AID 1259366). Further: nearly all actives have a fitted effect of over 50% in size. Further: potency means the concentration at half of the fitted maximal effect. A digest of the protocol: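 NIH/3T3-derived 3T3 Gli1-Luc cells (stable Gli1-responsive firefly luciferase reporter) were seeded, rested 4 hr at 37 C/5% CO2, then exposed to compounds in DMSO for 24 hr; viability was read by CellTiter-Fluor fluorescence in the same wells.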

Test [6] can be described thus: qHTS assay to identify small molecule antagonists of the sonic hedgehog signaling (Shh) pathway - cell viability counter screen (AID 1259367). Further: nearly all actives have a fitted effect of over 55% in size. Further: potency means the concentration at half of the fitted maximal effect. A digest of the protocol: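 Using CellTiter-Fluor, viability of Gli1-Luc reporter 3T3 cells is read by fluorescence in the wells used for the Shh luciferase assay. Treatment lasts 23 hr with conditioned medium, then reagent 1 hr at 37C.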

Test [7] in a line: qHTS assay to identify small molecule agonists of the sonic hedgehog signaling (Shh) pathway (AID 1259368; calls by dose curve; further: nearly all actives have a fitted effect of over 15% in size; further: potency means the concentration at half of the fitted maximal effect). A digest of the protocol: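 3T3Gli1-Luc (NIH/3T3 clone, stable Gli1-Luc); 4 hr pre-incubation, then cpd in DMSO 24 hr, 37 C/5% CO2; luciferase reagent 30 min RT; luminescence.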
Test [8] in a line: qHTS assay to identify small molecule antagonists of the androgen receptor (AR) signaling pathway using the MDA cell line in the presence of 0.5 nM R1881 - cell viability counter screen (AID 1259242). Further: potency means the concentration at half of the fitted maximal effect; nearly all actives have a fitted effect of over 45% in size. A digest of the protocol: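 Counter screen for cytotoxicity run in the same wells as the AR antagonist reporter screen: MDA-kb2 cells were treated 16 hr with test compounds and 0.5 nM R1881, then live-cell protease activity was measured by fluorescence.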

Test [9] is described as follows: qHTS assay to identify small molecule phospholipidosis (PLD) inducers (AID 1259344; active means well fitted curve in the direction sought with a large enough effect; an effect the other way counts as inactive or inconclusive). A digest of the protocol:
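Fluorescent phospholipid staining (LipidTOX Red) measured by automated microscopy in fixed HepG2 cells after 24 h treatment; nuclei counterstained with Hoechst 33342; amiodarone as reference inducer.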

Several values for one entry are separate records, joined by “and”; a condition that tells them apart may be missing. Identical values can stand only once. Inconclusive results are not listed. The source holds several records for some structures; these can differ, active in one and inactive in another. Activity calls are given as the source filed them. Unless noted, the call rests on the fitted dose curve; in most records, active means well fitted curve in the direction sought with a large enough effect in the repeat runs; inconclusive means weak or mixed curves; inactive means no such curve, though single readings can be large; an effect the other way counts as inactive or inconclusive.

Estrogen receptor (Homo sapiens), sequence (P03372 whole entry, looked up): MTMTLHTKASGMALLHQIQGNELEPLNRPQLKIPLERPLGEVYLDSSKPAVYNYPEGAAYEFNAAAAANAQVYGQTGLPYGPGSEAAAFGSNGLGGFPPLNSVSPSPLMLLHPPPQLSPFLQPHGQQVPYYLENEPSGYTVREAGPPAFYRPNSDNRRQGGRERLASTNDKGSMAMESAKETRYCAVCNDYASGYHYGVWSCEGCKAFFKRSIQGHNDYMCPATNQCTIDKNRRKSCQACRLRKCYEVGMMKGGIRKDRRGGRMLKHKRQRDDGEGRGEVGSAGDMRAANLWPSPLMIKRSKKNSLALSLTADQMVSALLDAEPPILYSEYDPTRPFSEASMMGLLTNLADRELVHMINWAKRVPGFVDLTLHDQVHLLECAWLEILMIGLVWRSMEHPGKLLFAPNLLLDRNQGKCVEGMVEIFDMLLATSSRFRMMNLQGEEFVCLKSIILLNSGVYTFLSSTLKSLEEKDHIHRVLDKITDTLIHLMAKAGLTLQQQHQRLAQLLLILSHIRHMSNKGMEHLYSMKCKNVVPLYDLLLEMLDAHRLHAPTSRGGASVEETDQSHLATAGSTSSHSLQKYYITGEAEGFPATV

Turning to `CCCCCCCC[N+](C)(CCCCCCCC)CCCCCCCC`, the Potency in test [1] was 24.3 µM (active) and 27.3 µM (active) and 48.6 µM (active); in test [2], 1.22 µM (active) and 15.4 µM (active); in test [4] it was “inactive and 61.1 µM (active)”; in test [5], 48.5 µM (active) and 9.7 µM (active) and 19.3 µM (active); in test [6], 61 µM (active) and 10.9 µM (active) and 24.3 µM (active). Also, the Potency result in test [3] and in test [7] was “inactive” each time.

For `ClCC(Cl)CCl`, the Potency entry in test [1], in test [3], in test [5], in test [6] and in test [7] was “inactive” in each case.

On to `O=[N+]([O-])c1ccc(Nc2ccccc2)cc1`, for which the Potency entry in test [3], in test [4] and in test [7] was “inactive” each time. Also, the Potency in test [6] is 48.9 µM (active).

On to `Clc1cccc(Cl)c1`, for which the Potency entry in test [1], in test [3], in test [5], in [6] and in test [7] was “inactive” in each case.

With `Cc1ccc([N+](=O)[O-])cc1`, the Potency entry in [1], in [2], in test [3], in [5], in [6] and in test [7] was “inactive” in each case.

With `CCC[CH2][Sn]([Cl])([CH2]CCC)[CH2]CCC`, the Potency in [1] is 7.71 µM (active) and 6.11 µM (active); in test [2], 487 nM (active) and 433 nM (active); in [5] it was 217 nM (active) and 386 nM (active); in test [6], 487 nM (active) and 770 nM (active). In addition, the Potency result in test [3] and in test [7] was “inactive” throughout.

As for `COc1ccc(C=O)cc1OC`, the Potency result in [1], in [2], in [3], in test [4], in test [5] and in [6] was “inactive” each time. Moreover, the Potency result in test [7] is “inactive”.

As to `CC(C)(O)C(=O)Nc1ccc([N+](=O)[O-])c(C(F)(F)F)c1`, the Potency result in [1], in [3], in test [5], in [6] and in test [7] was “inactive” throughout. The Potency in test [2] is 31.3 µM (active) and 35.5 µM (active).

On to `N#Cc1c(Cl)c(Cl)c(Cl)c(C#N)c1Cl`, for which the Potency in test [8] was 16.9 µM (active) and 13.7 µM (active); in [2], 6.73 µM (active) and 15.4 µM (active); in test [5], 2.13 µM (active) and 3.86 µM (active); in test [6], 2.39 µM (active) and 6.86 µM (active); in test [7] it was 673 nM (active) and 969 nM (active). In addition, the Potency entry in test [3] and in test [4] was “inactive” each time.

Consider `Nc1ccc([N+](=O)[O-])cc1N`, for which the Potency in test [1] was 61.1 µM (active); in test [5], 30.6 µM (active) and 24.3 µM (active); in test [6], 12.2 µM (active) and 19.3 µM (active). In addition, the Potency entry in test [3] and in [7] was “inactive” each time.

`CC(C)(c1ccccc1)c1ccc(O)c(C(C)(C)c2ccccc2)c1`: the Potency in test [1] is 61.1 µM (active); in test [2], 60.6 µM (active); in test [5], 60.6 µM (active) and 54.5 µM (active); in [6], 60.6 µM (active) and 43.3 µM (active). For the same compound, the Potency entry in test [3] and in test [7] was “inactive” in each case.

Turning to `CSc1nc(NC(C)C)nc(NC(C)C)n1`, the Potency entry in test [1], in test [2], in test [3], in [4], in test [5] and in [6] was “inactive” in each case. Also, the Potency result in test [7] was “inactive”.

Turning to `O=S(=O)(O)C(F)(F)C(F)(F)C(F)(F)C(F)(F)C(F)(F)C(F)(F)C(F)(F)C(F)(F)F`, the Potency entry in test [1], in test [3], in [5], in test [6] and in test [7] was “inactive” each time.

As for `NC(=O)CN1CCCC1=O`, the Potency result in test [1], in test [3], in test [4], in test [5], in test [6] and in test [7] was “inactive” each time. For the same compound, the call in [9] was inactive.

As to `CN(C)c1nc(=O)n(C2CCCCC2)c(=O)n1C`, the Potency entry in test [1], in [2], in [3], in [4], in test [5] and in test [6] was “inactive” each time. The Potency entry in test [7] is “inactive”.

`CCOS(=O)(=O)OCC`: the Potency entry in test [1], in [2], in [3], in test [4], in test [5] and in test [6] was “inactive” throughout. Moreover, the Potency entry in test [7] was “inactive”.

As to `O=P(OCCCl)(OCCCl)OCCCl`, the Potency result in test [1], in [3], in [4], in test [5], in test [6] and in test [7] was “inactive” in each case.

In the case of `NN=C(N)N`, the Potency result in [1], in test [3], in [5], in test [6] and in test [7] was “inactive” each time. In addition, the call in [9] was inactive.

With `Nc1ncn[nH]1`, the Potency entry in test [1], in test [3], in test [4], in test [5], in test [6] and in test [7] was “inactive” in each case.

Take `Cn1c(-c2ccccc2)cc(-c2ccccc2)[n+]1C`: the Potency result in [1], in test [3], in test [5], in test [6] and in [7] was “inactive” each time. In addition, the Potency in test [2] was 5.44 µM (active) and 24.3 µM (active).

For `C[N+](C)(C)CC(=O)[O-]`, the Potency result in test [1], in [2], in [3], in test [4], in test [5] and in test [6] was “inactive” in each case. The Potency entry in [7] was “inactive”. In addition, in test [9], the outcome was inactive.

Regarding `C[C@]12CCC(=O)C=C1CC[C@@H]1[C@@H]2CC[C@@]2(C)[C@H]1CC[C@]2(C)O`, the Potency result in test [1], in [3], in test [4], in test [5], in [6] and in [7] was “inactive” each time. Further, in test [2], the Potency is 30.9 µM (active) and inactive. In test [9], the compound was called inactive.

`[Cl-].[Cl-].[Cl-].[Fe+3]`: the Potency result in [1], in test [3], in test [4], in test [5], in test [6] and in test [7] was “inactive” in each case.

`CC(C)CON=O`: the Potency entry in [1], in test [2], in test [3], in test [5], in test [6] and in [7] was “inactive” each time.

As for `COP(=O)(NC(C)=O)SC` (configuration not stated), the Potency result in test [1], in test [3], in test [5] and in test [7] was “inactive” each time. In test [6], the Potency was 68.7 µM (active) and inactive.

Consider `CC(C)(C#N)N=NC(C)(C)C#N`, for which the Potency result in test [1], in test [2], in test [3], in [5], in test [6] and in test [7] was “inactive” throughout.

Turning to `OCCOCCO`, the Potency entry in [1], in test [2], in test [3], in test [4] and in [7] was “inactive” each time. The Potency in test [5] is 56.1 µM (active) and inactive; in [6], 14.1 µM (active) and inactive.

As to `N#CCCCCC#N`, the Potency entry in [1], in test [3], in test [4], in test [5], in test [6] and in test [7] was “inactive” throughout.

As to `CC1CC(=O)O1` (configuration not stated), the Potency entry in test [1], in test [3], in test [5], in test [6] and in [7] was “inactive” each time.

In the case of `COc1ccc(CO)cc1`, the Potency entry in test [1], in [3], in [5], in [6] and in test [7] was “inactive” throughout.

As to `ClCc1ccccn1`, the Potency entry in test [1], in [2], in test [3], in [4], in [5] and in test [6] was “inactive” throughout. The Potency entry in [7] is “inactive”.

`ClC(Cl)=C(Cl)C(Cl)=C(Cl)Cl`: the Potency entry in test [1], in test [2], in [3], in test [4], in test [5] and in test [6] was “inactive” in each case. Moreover, the Potency result in [7] was “inactive”.
